According to the supplement of paper PMC4022240:
± gives the standard deviation.

T1: HaloTag-ATRX ADD domain (163-292)
T1 chain: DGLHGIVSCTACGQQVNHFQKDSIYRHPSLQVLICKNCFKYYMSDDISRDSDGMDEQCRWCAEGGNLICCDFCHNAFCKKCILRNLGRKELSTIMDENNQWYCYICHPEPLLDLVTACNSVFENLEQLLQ


Molecular target: T1, HaloTag-ATRX ADD domain (163-292)
Assay: peptide microarray binding signal (635 nm), min-max normalized on array (fraction of array maximum); higher = stronger binding
Settings: peptide region: Unmod H1 variant; binder concentration: 50 nM
Method in brief: (§1)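 An Axon GenePix 4000B scanned the arrays at 635 nm for signal and at 532 nm to catch misprints. Those arrays held histone 13-mer peptide–cellulose conjugates printed in triplicate on nitrocellulose with a Cy3 tracer, blocked overnight at 4°C and probed for 1 h at 4°C with biotin-labelled HaloTag reader fusions (10 nM to 1 μM) plus streptavidin-Alexa Fluor 647 or with rabbit histone antibodies (1:10,000 to 1:2,000) plus anti-rabbit Alexa 647. Each binding signal is a triplicate-spot mean intensity, scaled min-max within its library.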

Binder | peptide microarray binding signal
TLVQTKGTGASGS [Unmod H1 variant T L V Q T K G T G A S G S] | 0.0308 ± 0.012
AAGAKKAKSPKKA [Unmod H1 variant A A G A K K A K S P K K A] | 0.0119 ± 0.00059
KAAKPKKAAAKKK [Unmod H1 variant K A A K P K K A A A K K K] | 0.00972 ± 0.0014
KKAPKSPAKAKAV [Unmod H1 variant K K A P K S P A K A K A V] | 0.00658 ± 0.0021
PKKAKKPAAAAGA [Unmod H1 variant P K K A K K P A A A A G A] | 0.0116 ± 7.8e-05
KAASGEAKPKAKK [Unmod H1 variant K A A S G E A K P K A K K] | 0.0252 ± 0.0022
KPKTAKPKAAKPK [Unmod H1 variant K P K T A K P K A A K P K] | 0.0113 ± 0.0004

Same assay, conditions: peptide region: Unmod H1 variant; binder concentration: 500 nM

Binder | peptide microarray binding signal
TLVQTKGTGASGS [Unmod H1 variant T L V Q T K G T G A S G S] | 0.0171 ± 0.0029
AAGAKKAKSPKKA [Unmod H1 variant A A G A K K A K S P K K A] | 0.01348 ± 5.3e-05
KAKSSAKRAGKKK [Unmod H1 variant K A K S S A K R A G K K K] | 0.016 ± 0.0011
KAAKPKKAAAKKK [Unmod H1 variant K A A K P K K A A A K K K] | 0.00767 ± 0.00046
KKAPKSPAKAKAV [Unmod H1 variant K K A P K S P A K A K A V] | 0.00976 ± 0.00041
PKKAKKPAAAAGA [Unmod H1 variant P K K A K K P A A A A G A] | 0.00771 ± 0.00013
KAAAASKKKPAGP [Unmod H1 variant K A A A A S K K K P A G P] | 0.0113 ± 0.0013
KAASGEAKPKAKK [Unmod H1 variant K A A S G E A K P K A K K] | 0.0245 ± 0.0017
KPKTAKPKAAKPK [Unmod H1 variant K P K T A K P K A A K P K] | 0.00857 ± 0.00027

What follows are binders tested against HaloTag-ING2 PHD (mouse Ing2 200-280) in the same assay as above. Settings: peptide region: Unmod H1 variant; binder concentration: 10 nM.
Method in brief: as §1

Binder | peptide microarray binding signal
TLVQTKGTGASGS [Unmod H1 variant T L V Q T K G T G A S G S] | 0.00734 ± 0.00017
AAGAKKAKSPKKA [Unmod H1 variant A A G A K K A K S P K K A] | 0.003342 ± 1.8e-05
KAAKPKKAAAKKK [Unmod H1 variant K A A K P K K A A A K K K] | 0.0034 ± 6.6e-05
KKAPKSPAKAKAV [Unmod H1 variant K K A P K S P A K A K A V] | 0.00412 ± 0.0002
PKKAKKPAAAAGA [Unmod H1 variant P K K A K K P A A A A G A] | 0.00322 ± 4.7e-05
KAASGEAKPKAKK [Unmod H1 variant K A A S G E A K P K A K K] | 0.007579 ± 5.8e-05
KPKTAKPKAAKPK [Unmod H1 variant K P K T A K P K A A K P K] | 0.00292 ± 8.4e-05

Same assay, conditions: peptide region: Unmod H1 variant; binder concentration: 100 nM

Binder | peptide microarray binding signal
TLVQTKGTGASGS [Unmod H1 variant T L V Q T K G T G A S G S] | 0.0165 ± 0.00046
AAGAKKAKSPKKA [Unmod H1 variant A A G A K K A K S P K K A] | 0.00999 ± 0.0011
KAKSSAKRAGKKK [Unmod H1 variant K A K S S A K R A G K K K] | 0.00369 ± 5.6e-05
KAAKPKKAAAKKK [Unmod H1 variant K A A K P K K A A A K K K] | 0.00673 ± 0.00083
KKAPKSPAKAKAV [Unmod H1 variant K K A P K S P A K A K A V] | 0.00978 ± 0.00048
PKKAKKPAAAAGA [Unmod H1 variant P K K A K K P A A A A G A] | 0.00652 ± 0.00013
KAAAASKKKPAGP [Unmod H1 variant K A A A A S K K K P A G P] | 0.003402 ± 3e-05
KAASGEAKPKAKK [Unmod H1 variant K A A S G E A K P K A K K] | 0.0113 ± 0.0012
KPKTAKPKAAKPK [Unmod H1 variant K P K T A K P K A A K P K] | 0.00914 ± 0.00042

These binders were tested against anti-H3K4me3 antibody ab8580 in the same assay as above. Settings: peptide region: Unmod H1 variant; binder concentration: 1:2,000 dilution.
Method in brief: as §1

Binder | peptide microarray binding signal
TLVQTKGTGASGS [Unmod H1 variant T L V Q T K G T G A S G S] | 0.00255 ± 9.7e-05
AAGAKKAKSPKKA [Unmod H1 variant A A G A K K A K S P K K A] | 0.00068 ± 1.9e-05
KAKSSAKRAGKKK [Unmod H1 variant K A K S S A K R A G K K K] | 0.00034 ± 6.1e-06
KAAKPKKAAAKKK [Unmod H1 variant K A A K P K K A A A K K K] | 0.0007173 ± 6.6e-06
KKAPKSPAKAKAV [Unmod H1 variant K K A P K S P A K A K A V] | 0.000793 ± 4.5e-05
PKKAKKPAAAAGA [Unmod H1 variant P K K A K K P A A A A G A] | 0.000736 ± 1.2e-05
KAAAASKKKPAGP [Unmod H1 variant K A A A A S K K K P A G P] | 0.000321 ± 3.3e-06
KAASGEAKPKAKK [Unmod H1 variant K A A S G E A K P K A K K] | 0.000831 ± 4.9e-05
KPKTAKPKAAKPK [Unmod H1 variant K P K T A K P K A A K P K] | 0.000736

Same assay, conditions: peptide region: Unmod H1 variant; binder concentration: 1:10,000 dilution

Binder | peptide microarray binding signal
TLVQTKGTGASGS [Unmod H1 variant T L V Q T K G T G A S G S] | 0.00388 ± 0.00013
AAGAKKAKSPKKA [Unmod H1 variant A A G A K K A K S P K K A] | 0.00143 ± 2.4e-05
KAAKPKKAAAKKK [Unmod H1 variant K A A K P K K A A A K K K] | 0.00143
KKAPKSPAKAKAV [Unmod H1 variant K K A P K S P A K A K A V] | 0.00154 ± 3.9e-05
PKKAKKPAAAAGA [Unmod H1 variant P K K A K K P A A A A G A] | 0.001541 ± 1.5e-05
KAASGEAKPKAKK [Unmod H1 variant K A A S G E A K P K A K K] | 0.00171 ± 4.3e-05
KPKTAKPKAAKPK [Unmod H1 variant K P K T A K P K A A K P K] | 0.00143 ± 2.4e-05

What follows are binders tested against anti-H3K9me3 antibody ab8898 in the same assay as above. Settings: peptide region: Unmod H1 variant; binder concentration: 1:2,000 dilution.
Method in brief: as §1

Binder | peptide microarray binding signal
TLVQTKGTGASGS [Unmod H1 variant T L V Q T K G T G A S G S] | 0.0019 ± 0.00012
AAGAKKAKSPKKA [Unmod H1 variant A A G A K K A K S P K K A] | 0.0004379 ± 4.2e-06
KAKSSAKRAGKKK [Unmod H1 variant K A K S S A K R A G K K K] | 0.000227
KAAKPKKAAAKKK [Unmod H1 variant K A A K P K K A A A K K K] | 0.000619 ± 2.4e-05
KKAPKSPAKAKAV [Unmod H1 variant K K A P K S P A K A K A V] | 0.000347 ± 9.2e-06
PKKAKKPAAAAGA [Unmod H1 variant P K K A K K P A A A A G A] | 0.000483 ± 9.2e-06
KAAAASKKKPAGP [Unmod H1 variant K A A A A S K K K P A G P] | 0.000181 ± 3.4e-06
KAASGEAKPKAKK [Unmod H1 variant K A A S G E A K P K A K K] | 0.000483 ± 1.7e-05
KPKTAKPKAAKPK [Unmod H1 variant K P K T A K P K A A K P K] | 0.000529 ± 1.8e-05

Same assay, conditions: peptide region: Unmod H1 variant; binder concentration: 1:10,000 dilution

Binder | peptide microarray binding signal
TLVQTKGTGASGS [Unmod H1 variant T L V Q T K G T G A S G S] | 0.00231 ± 7.5e-05
AAGAKKAKSPKKA [Unmod H1 variant A A G A K K A K S P K K A] | 0.00115
KAAKPKKAAAKKK [Unmod H1 variant K A A K P K K A A A K K K] | 0.00156 ± 6.6e-05
KKAPKSPAKAKAV [Unmod H1 variant K K A P K S P A K A K A V] | 0.00115 ± 2e-05
PKKAKKPAAAAGA [Unmod H1 variant P K K A K K P A A A A G A] | 0.00098
KAASGEAKPKAKK [Unmod H1 variant K A A S G E A K P K A K K] | 0.001211 ± 1.2e-05
KPKTAKPKAAKPK [Unmod H1 variant K P K T A K P K A A K P K] | 0.0011 ± 1.1e-05

Molecular target: T1, HaloTag-ATRX ADD domain (163-292)
Assay: as above
Settings: peptide region: Unmod H2A variant; binder concentration: 50 nM
Method in brief: as §1

Binder | peptide microarray binding signal
QGGKARAKSKSRS [Unmod H2A variant Q G G K A R A K S K S R S] | 0.0112 ± 0.00043
SGRGKQGGKARAK [Unmod H2A variant S G R G K Q G G K A R A K] | 0.0203 ± 0.0024

Same assay, conditions: peptide region: Unmod H2A variant; binder concentration: 500 nM

Binder | peptide microarray binding signal
QGGKARAKSKSRS [Unmod H2A variant Q G G K A R A K S K S R S] | 0.0328 ± 0.0016
SGRGKQGGKARAK [Unmod H2A variant S G R G K Q G G K A R A K] | 0.0194 ± 0.0069

These binders were tested against HaloTag-ING2 PHD (mouse Ing2 200-280) in the same assay as above. Settings: peptide region: Unmod H2A variant; binder concentration: 10 nM.
Method in brief: as §1

Binder | peptide microarray binding signal
QGGKARAKSKSRS [Unmod H2A variant Q G G K A R A K S K S R S] | 0.00824 ± 9.4e-05
SGRGKQGGKARAK [Unmod H2A variant S G R G K Q G G K A R A K] | 0.0104 ± 0.00068

Same assay, conditions: peptide region: Unmod H2A variant; binder concentration: 100 nM

Binder | peptide microarray binding signal
QGGKARAKSKSRS [Unmod H2A variant Q G G K A R A K S K S R S] | 0.0201 ± 0.0027
SGRGKQGGKARAK [Unmod H2A variant S G R G K Q G G K A R A K] | 0.0167 ± 0.00073

Each binder was assayed against anti-H3K4me3 antibody ab8580 in the same assay as above. Settings: peptide region: Unmod H2A variant; binder concentration: 1:2,000 dilution.
Method in brief: as §1

Binder | peptide microarray binding signal
QGGKARAKSKSRS [Unmod H2A variant Q G G K A R A K S K S R S] | 0.00194 ± 0.00036
SGRGKQGGKARAK [Unmod H2A variant S G R G K Q G G K A R A K] | 0.000151 ± 1.7e-06

Same assay, conditions: peptide region: Unmod H2A variant; binder concentration: 1:10,000 dilution

Binder | peptide microarray binding signal
QGGKARAKSKSRS [Unmod H2A variant Q G G K A R A K S K S R S] | 0.00143 ± 2.4e-05
SGRGKQGGKARAK [Unmod H2A variant S G R G K Q G G K A R A K] | 0.00337 ± 0.0001

What follows are binders tested against anti-H3K9me3 antibody ab8898 in the same assay as above. Settings: peptide region: Unmod H2A variant; binder concentration: 1:2,000 dilution.
Method in brief: as §1

Binder | peptide microarray binding signal
QGGKARAKSKSRS [Unmod H2A variant Q G G K A R A K S K S R S] | 0.000574 ± 1.1e-05
SGRGKQGGKARAK [Unmod H2A variant S G R G K Q G G K A R A K] | 0.00112 ± 1.7e-05

Same assay, conditions: peptide region: Unmod H2A variant; binder concentration: 1:10,000 dilution

Binder | peptide microarray binding signal
QGGKARAKSKSRS [Unmod H2A variant Q G G K A R A K S K S R S] | 0.000807 ± 1.5e-05
SGRGKQGGKARAK [Unmod H2A variant S G R G K Q G G K A R A K] | 0.00133
